Data: PubChem BioAssay AID1619 (SRMLSC, 2009)
The whole screen tested about 220,000 compounds, of which about 830 (0.38%) were called active.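 The calls were made as follows: active = compound inhibiting the enzyme by more than half at any dose during confirmatory dose-response retesting; inconclusive = strong single-dose inhibitors picked by rank but not retested; inactive = the rest.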 These entries were drawn from the full list. Entries with a potency or affinity are not part of this list.

molecular target: Leucine aminopeptidase (Plasmodium falciparum (isolate 3D7)) (UniProt Q8IL11); test: P. falciparum M17LAP inhibitors, primary screen, biochemical, fluorogenic H-Leu-NHMec substrate, 1536-well (AID 1619); details: recombinant M17LAP, H-Leu-NHMec fluorogenic kinetic assay; at 30 µM; stronger effect = higher value;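 also: plate controls were full reaction with DMSO carrier for no effect and no enzyme background for full effect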
Sequence (Q8IL11 whole entry, looked up): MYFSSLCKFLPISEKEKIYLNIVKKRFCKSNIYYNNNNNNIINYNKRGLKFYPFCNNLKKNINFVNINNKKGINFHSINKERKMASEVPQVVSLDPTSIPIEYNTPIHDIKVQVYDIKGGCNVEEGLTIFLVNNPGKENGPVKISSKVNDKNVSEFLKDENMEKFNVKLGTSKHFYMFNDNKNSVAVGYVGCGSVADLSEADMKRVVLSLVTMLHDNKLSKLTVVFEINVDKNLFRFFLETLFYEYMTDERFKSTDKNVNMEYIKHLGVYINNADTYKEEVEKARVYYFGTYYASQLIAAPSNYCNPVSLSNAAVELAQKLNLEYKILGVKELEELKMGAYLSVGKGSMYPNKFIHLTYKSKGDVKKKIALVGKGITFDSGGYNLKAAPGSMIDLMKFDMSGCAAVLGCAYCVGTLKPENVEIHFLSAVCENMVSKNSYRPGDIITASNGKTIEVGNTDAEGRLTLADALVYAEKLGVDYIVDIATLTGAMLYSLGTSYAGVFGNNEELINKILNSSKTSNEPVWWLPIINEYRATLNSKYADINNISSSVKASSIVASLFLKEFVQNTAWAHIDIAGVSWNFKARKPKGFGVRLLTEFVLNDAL

inhibition, inactive:
O=C(COc1ccc(/C=N/NC(=O)c2ccc(O)cc2)cc1)Nc1cccc([N+](=O)[O-])c1 -2.3%
CNC(=S)Nc1cccc(Cl)c1C 0.94%
CCn1c(Cc2ccccc2)nnc1SCc1ccc([N+](=O)[O-])cc1 -12%
Cc1[nH]c2ccccc2c1N=Nc1cc(C(=O)O)cc(C(=O)O)c1 21.5%
CC(=O)c1cccc(N=Nc2c(C)[nH]c3ccccc23)c1 -8.29%
Oc1[nH]c2ccccc2c1N=Nc1ccc(F)cc1 26.1%
Oc1[nH]c2ccccc2c1N=Nc1ccccc1 7.84%
COc1cccc(CNC(=O)CCC2CCCN(Cc3cc4ccccc4o3)C2)c1 (stereo not given) -1.88%
Cc1nnc(SCc2cc(=O)[nH]c(=S)[nH]2)s1 27.4%
O=c1cc(Cc2ccccc2)[nH]c(=S)[nH]1 0.4%
O=C(NC1CCS(=O)(=O)C1)c1cn(-c2ccccc2)nc1-c1ccccc1 (stereo not given) -4.23%
Cc1cc(C)nc(N2CCCC(C(=O)NC(C)CCc3ccco3)C2)n1 (stereo not given) 2.6%
CC(OC(=O)CCCc1nc2ccccc2s1)C(=O)NC(N)=O (stereo not given) -1.53%
Cc1ccccc1S(=O)(=O)c1cc(C#N)c(=O)[nH]c1N -8.15%
COc1ccc(N(CC(=O)NCc2ccccc2)S(=O)(=O)c2c(C)noc2C)cc1 -3.73%
CCOc1ccc(NC(=S)NCc2nc3ccccc3[nH]2)cc1 -5.56%
Cc1ccc(-c2ccc(/C=N/N3C(=O)C4C5C=CC(CC5)C4C3=O)o2)c([N+](=O)[O-])c1 (stereo not given) 5.1%
O=C(O)CC1S/C(=N/N=C/c2ccc(-c3ccc(Cl)cc3[N+](=O)[O-])o2)NC1=O (stereo not given) 31.2%
COc1cc(-c2cc(C(=O)Nc3nc4ccccc4s3)c3ccccc3n2)cc(OC)c1OC 4.34%
c1ccc(CN2c3ccccc3-c3nc4ccccc4n3C2c2ccccn2)cc1 (stereo not given) 1.51%
COCCOC(=O)C1=C(C)NC(=O)NC1/C=C/c1ccccc1 (stereo not given) 0.26%
Cc1cc(C)c(/C=C(\C#N)S(=O)(=O)c2ccccc2)[nH]1 -7.74%
N#C/C(=C/c1ccc(F)cc1)S(=O)(=O)c1ccccc1 -4.38%
COc1cccc(OCCn2cccc2/C=C2/C(=N)N3OC(C)=CC3=NC2=O)c1 0.81%
CC1=CC2=NC(=O)/C(=C\c3cccn3CCOc3ccccc3)C(=N)N2O1 8.69%
Cc1nn(-c2ccccc2)c(C)c1C(=O)NCc1ccc(F)cc1 -15.7%
FC(F)(F)c1cnc(-c2cnc(-c3cccnc3)nc2)c(Cl)c1 1.19%
c1coc(-c2ncc[nH]2)c1 -2.51%
c1coc(-c2nc(-c3ccco3)c(-c3ccco3)nc2-c2ccco2)c1 48.1%
COc1ccc(/C=N/N2CCN(c3ccncc3S(=O)(=O)N3CCCCC3)CC2)cc1 0%
CCOc1ncccc1C(=O)OCC(=O)c1cc(C)n(Cc2ccco2)c1C 6.52%
Cc1cc(C(=O)COC(=O)c2cccnc2Cl)c(C)n1-c1c(C)n(C)n(-c2ccccc2)c1=O 10.5%
Cc1cc(C(=O)OCC(N)=O)c(C)n1-c1ccccc1 3.65%
CCCn1c(C)cc(C(=O)COC(=O)c2nccnc2N)c1C 6.47%
COc1ccc(Nc2nc(N)nc(CN3CCC(Cc4ccccc4)CC3)n2)cc1 -2.44%
CCOC(=O)CC(=O)CSc1n[nH]c(=O)[nH]c1=O -5.31%
C=CCn1c(SCC(=O)c2ccc(O)c(O)c2)nnc1-c1cccnc1 22.5%
CCn1c(SCC(=O)C(C)(C)C)nnc1-c1ccccc1OC 6.79%
C=CCn1c(SCC(=O)c2ccc(OC)cc2)nnc1-c1cc2cccc(OC)c2o1 3.95%
CCn1c(SCC(=O)O)nnc1-c1ccccc1OC -7.5%
CCC(=O)Nc1ccc(C(=O)NNC(=O)C(c2ccccc2)c2ccccc2)cc1 5.41%
O=C(CNC(=O)c1ccc([N+](=O)[O-])cc1)N/N=C\c1ccc(OC(=O)c2ccccc2)cc1 -2.63%
COc1ccc(S(=O)(=O)NCCc2ccccc2)cc1 -1.2%
Cc1nn(C)cc1/C=N/NC(=O)Cn1cncn1 0.36%
C=CCN1C(=O)CC(C(=O)NC)SC1=Nc1ccc(C(=O)OCC)cc1 (stereo not given) 4.4%
CC(=O)Nc1c(C(=O)N2CCN(c3ccccn3)CC2)cnn1-c1ccc(C)cc1 11%
CC1=CC(C)C2C(=O)N(O)C(=O)C2C1 (stereo not given) 1.69%
CN(c1ccc(F)cc1)S(=O)(=O)c1ccc(Cl)c(C(=O)OCC(=O)NCc2ccco2)c1 4.4%
NC1=NC(=O)/C(=C\c2ccco2)S1 25.9%
COc1ccc(S(=O)(=O)/N=C2/NC(=O)/C(=C\c3ccco3)S2)cc1 22.2%
COc1ccc(Nc2nc3ccccc3nc2NS(=O)(=O)c2cccs2)cc1 9.26%
COc1ccc(NS(=O)(=O)c2cccs2)c(OC)c1 -8.72%
O=C1CN(C(=O)CCN2CCOCC2)C(c2ccccc2)c2cc(Br)ccc2N1 (stereo not given) 8.27%
Cc1cc(/C=C2/C(=O)NN(c3ccccc3)C2=O)c(C)n1-c1ccc(O)cc1 -3.4%
Cc1cc(C=O)c(C)n1-c1ccc(Cl)c(C(=O)O)c1 14.1%
CCCC(C)c1nnc(NC(=O)C(=O)OCC)s1 (stereo not given) 2.47%
O=C(NC(=S)NNS(=O)(=O)c1ccc(Cl)cc1)c1cccnc1 20%
O=C(NC(=S)NNS(=O)(=O)c1ccccc1)c1ccc([N+](=O)[O-])cc1 21.4%
O=C(NNC(=S)NC(=O)c1ccccc1[N+](=O)[O-])c1ccccc1[N+](=O)[O-] 51.9%
O=C(NNS(=O)(=O)c1ccccc1)c1cccnc1 1.34%
CCOC(=O)C1C(=O)C=C(Nc2ccccc2F)CC1c1ccccc1 (stereo not given) 10.8%
CCOC(=O)C(C(=O)OCC)N(C#N)c1nc(OC)nc(N(C)C)n1 3.46%
O=Cc1cccc(Oc2ncccn2)c1 3.35%
CCOC(=O)N1CCC(Nc2c(NCCCN(CC)CC)c(=O)c2=O)CC1 -6.21%
O=C1CCC(=O)N1c1cccc(OS(=O)(=O)c2ccccc2)c1 10.4%
Cc1cc(C(F)(F)F)n2nc(-c3cnn(C)c3C(F)(F)F)c(Br)c2n1 4.73%
COC(=O)[C@H](Cc1ccccc1)NC(=O)NCc1cccs1 7.7%
NS(=O)(=O)c1ccc(NC(=O)N[C@@H](Cc2ccccc2)C(=O)O)cc1 9.55%
O=C(Cc1ccccc1)N[C@@H](Cc1ccc(O)cc1)C(=O)O 7.55%
O=C(NCc1ccccc1)N[C@@H](Cc1ccccc1)C(=O)O 27.9%
COc1ccccc1Nc1nc2ccc(C)cc2cc1C#N 5.31%
COc1ccc(N2CCN(c3nc4ccccc4n3CC(=O)c3ccccc3)CC2)cc1 12.7%
Cc1ccc(S(=O)(=O)/C=C2\NC(=O)CS2)cc1 34.6%
O=C1CS/C(=C/C(=O)c2cccc(Cl)c2)N1 16%
O=C(O)c1ccc(/C=N/NC(=O)c2cc(-c3cccs3)nc3ccccc23)cc1 -43.1%
CC1CCC(N2CCN(c3ncccn3)CC2)CC1 (stereo not given) 1.15%
Cc1ccc(O)c(-c2cc(-c3ccccc3C)[nH]n2)c1 -1.23%
Cc1ccc(-c2cc(-c3ccccc3C)[nH]n2)c(O)c1 9.91%
Cc1ccc(NC(=O)CSC2=C(C#N)C(c3ccco3)C3=C(CC(C)(C)CC3=O)N2)cc1 (stereo not given) 1.21%
C=C(C)C(=O)Oc1ccc(N2C(=O)CCC2=O)cc1 15.3%
O=C(CSc1nc2ccccc2c(=O)n1CCCN1CCOCC1)Nc1cccc(S(=O)(=O)N2CCCCCC2)c1 -0.76%
CCOc1ccccc1NC(=O)N1CCN(S(C)(=O)=O)CC1 -3.49%
CCn1cc(CNC(=O)/C=C/c2cnn(C)c2)c(C)n1 -7.7%
Nc1cc(-c2cccc([N+](=O)[O-])c2)[nH]n1 10.1%
Clc1ccc(-c2n[nH]c3c2CCC3)cc1Cl -3.59%
O=[N+]([O-])c1cccc(-c2ccn[nH]2)c1 0.95%
O=c1cc(O)c(-c2ccc(Cl)c(Cl)c2)c(Cl)[nH]1 4.59%
Cc1ccc([N+](=O)[O-])cc1S(=O)(=O)N1CCCCC1C(=O)O (stereo not given) 11.7%
COc1cccc(CN2CCN(C(=O)CC(C)C)CC2)c1 -2.21%
O=C1CNC(=O)/C(=C/c2ccco2)N1 6.62%
Cc1ccc(-n2c(C)cc(/C=N/Nc3ccc([N+](=O)[O-])cn3)c2C)cc1 -7.78%
Cc1cc(/C=N/Nc2ccc([N+](=O)[O-])cn2)c(C)n1-c1ccccc1 9.51%
Cc1ccnc2nc(C(=O)NCc3cccs3)nn12 -0.8%
NS(=O)(=O)c1ccc(CCNC(=O)C2CCN(S(=O)(=O)c3c(Cl)cccc3Cl)CC2)cc1 1.28%
Cc1cc(C)cc(N(CC(=O)Nc2ccccc2C(=O)N2CCOCC2)S(C)(=O)=O)c1 -5.57%
